These results are taken from the supplement of paper PMC11417369.

The full ranking holds about 25,000 sequences; the median of “ln(normalized median fluorescence intensity)” is about 7.1, and the highest 2% start at about 10. The sample holds the highest values, similar sequences and a random draw of the others, so the mix is not that of the screen.

This assay has as its system PfSIP2 AP2 domain 1 (GST-tagged). The assay can be described thus: gcPBM binding intensity (ln(normalized median fluorescence intensity)); higher = stronger DNA binding. Put shortly:
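DNA-binding domains from P. falciparum, fused to GST and produced in E. coli, were put on an Agilent 4 × 180k double-stranded probe array for 1 h in 1× PBS holding 1% milk, 0.2 mg/ml BSA, 0.5% salmon testes DNA and 0.03% Triton X-100. Probes were primer-extended, 36 bp long and drawn from intergenic genomic regions, with negative controls included. After Alexa488 anti-GST antibody detection and a 488 nm scan, binding intensity was set as the highest Masliner-normalised natural-log median intensity across replicate spots of either probe orientation.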
As to “GAACAAATTACAAGTTGTACTTTATGTAAATTATTA [XGTACX_site5304]”, the “gcPBM binding intensity (ln)” value is 6.76.

Take “AAAGGTTTATATGATACACACATAAGTGATCAGGTT [CACACA_site190]”: the “gcPBM binding intensity (ln)” value was 6.75.

Take “AATTTAATATAATGCACACATAAAAAAAAAAAAAAA [CACACA_site123]”: the “gcPBM binding intensity (ln)” value worked out at 7.42.

As to “TATAAATATCTGTATGCACACATTTTTTTTGGAAAA [CACACA_site4734]”, the “gcPBM binding intensity (ln)” value is 8.04.

“TTTAATCATATGTTATATAATAAGCCCCCCCCCCAA [CACACA_negctrl_site486]”: the “gcPBM binding intensity (ln)” value came out at 10.2.

Turning to “TTCATATTATAGTGCACACAAAAATATATATATGGT [CACACA_site2855]”, the “gcPBM binding intensity (ln)” value stood at 10.7.

As for “TTATAAATATAATTTTGTACATATATATATATATAC [XGTACX_site5064]”, the “gcPBM binding intensity (ln)” value worked out at 7.39.

With “ATCATATTTATGTTGGTGCATTATACATAAAGTTTA [GTGCAC_site9574]”, the “gcPBM binding intensity (ln)” value turned out to be 10.2.

On to “GTACATTGTAAGGATGGAAAAGCTAAACATTATAAT [XGTACX_negctrl_site339]”, for which the “gcPBM binding intensity (ln)” value was 6.99.

For the sequence “GTTATAAATAAATACACACATACAAAAATATGACGT [CACACA_site1154]”, the “gcPBM binding intensity (ln)” value worked out at 6.94.

For the sequence “AACATACGACAATACGCACACATATAAGTACATATT [CACACA_site8584]”, the “gcPBM binding intensity (ln)” value was determined as 7.13.

For the sequence “ACATTAACATTGTTGGTGCAAAATTAATATGTTTTT [GTGCAC_site9673]”, the “gcPBM binding intensity (ln)” value was 9.77.

As for “AATCAAAATTAATTAACACACAATTTTAATATTCTT [CACACA_site2063]”, the “gcPBM binding intensity (ln)” value stood at 6.79.

As for “ATTTTTTTATTTTGTGCACACACATAAAAATATATA [CACACA_site762]”, the “gcPBM binding intensity (ln)” value was 9.99.

Take “ATTTTATGTTGAAAGTGTACGTATTAATATGTAGAA [XGTACX_site245]”: the “gcPBM binding intensity (ln)” value was determined as 7.34.

For “TGAATTATAAATTATAGTACTTTATAATATGAACAT [XGTACX_site2317]”, the “gcPBM binding intensity (ln)” value was 6.81.

With “TCATTTTATTATTCTACACACTTATCTATAATTATA [CACACA_site34]”, the “gcPBM binding intensity (ln)” value is 7.2.

For “TATATACATATATGCACACAAAAAAATATATATTTT [CACACA_site1729]”, the “gcPBM binding intensity (ln)” value was 7.3.

For the sequence “ATATGGATTATACATACATGCATACATACATACATA [TGCATGCA_site475]”, the “gcPBM binding intensity (ln)” value came out at 7.1.

Turning to “AATATAATATAATGCACACATAAAAAAAAAAAAATC [CACACA_site1303]”, the “gcPBM binding intensity (ln)” value is 7.43.

Consider “CACATATATATGTGTGCATGTTGTATTATATATTTA [TGCATGCA_site632]”, for which the “gcPBM binding intensity (ln)” value worked out at 8.48.

Turning to “ATGGATTATACGTGCACACATATATACAAATAAATA [CACACA_site640]”, the “gcPBM binding intensity (ln)” value came out at 10.5.

As for “AGTGCATAATATTTATGTACGTATCACATATATTTT [XGTACX_site5166]”, the “gcPBM binding intensity (ln)” value is 9.05.

For “CTTCTGGACAGGAATGCACACATTTTTTTTTCTTTT [CACACA_site1807]”, the “gcPBM binding intensity (ln)” value amounted to 7.

Regarding “CTTAAATTAATTTGGGTGCATATATTTGTACACATT [GTGCAC_site9948]”, the “gcPBM binding intensity (ln)” value was 10.9.

In the case of “ATATTAAAATTTTAATGTACATGCGTATGTAGGAAT [XGTACX_site1673]”, the “gcPBM binding intensity (ln)” value stood at 7.39.

“ATATATATGTATATGTGTACTTATATTTGTCATTTT [XGTACX_site1317]”: the “gcPBM binding intensity (ln)” value stood at 7.11.

With ACATATAAATATTGTGTGCACACACATAATATATAT, the “gcPBM binding intensity (ln)” value is 8.29.

For the sequence “TATATTAACAAAATGGTGCAATAATTTCTATATTAT [GTGCAC_site9857]”, the “gcPBM binding intensity (ln)” value was found to be 10.4.

Take “AAGATAAAATTATGCACACATACGAATAATTTTAAA [CACACA_site1705]”: the “gcPBM binding intensity (ln)” value is 7.24.

Take “TATGTGCACCCATATACACACACAAATACAATGATA [CACACA_site8295]”: the “gcPBM binding intensity (ln)” value turned out to be 12.3.

In the case of “TACATAAATTTTAATACATGCAAATAAAATATATAA [TGCATGCA_site131]”, the “gcPBM binding intensity (ln)” value was found to be 6.94.

As for “TTTTTCTTTTTTTTTTTAATAATATATAACAAATTT [CACACA_negctrl_site1724]”, the “gcPBM binding intensity (ln)” value came to 6.81.

As to “GATTCATCTAAACACCGTACATATTATATATATATA [XGTACX_site6030]”, the “gcPBM binding intensity (ln)” value stood at 9.22.

“ATCATTTGCATACGCACACACACATAAAAAGAAAAA [CACACA_site355]”: the “gcPBM binding intensity (ln)” value was 7.54.

In the case of “TGTGTGTGTATATGTGTGCACATATAAAATAGAAGA [GTGCAC_site9714]”, the “gcPBM binding intensity (ln)” value worked out at 8.95.

Regarding “ATTTTTTTTTTTTTTTTTTGGTTTTCTTTAGGAGTT [CACACA_negctrl_site1258]”, the “gcPBM binding intensity (ln)” value stood at 6.9.

In the case of “TTTAAAAAATAATATTGTACTATTCTCCCAATTTCT [XGTACX_site7079]”, the “gcPBM binding intensity (ln)” value worked out at 6.57.

Regarding “AAAAAAAAAATTTTCGTGCACATAAGAAAATTTAAA [GTGCAC_site9788]”, the “gcPBM binding intensity (ln)” value is 9.36.

For the sequence “TGAACATTATAGAAAAGTACTTAGTTTTTAAAAAGA [XGTACX_site6864]”, the “gcPBM binding intensity (ln)” value came out at 7.

Regarding “TATATAATACGAATTTGTACATATTAAATAAATTAT [XGTACX_site93]”, the “gcPBM binding intensity (ln)” value was found to be 6.84.

Regarding “AAAAAAATAAGGTGCACACAAAAAAAAAAAAAAAAA [CACACA_site812]”, the “gcPBM binding intensity (ln)” value was 12.4.

“AACAATAAAAATAATTGTACAAGTCTAAAAAAAATT [XGTACX_site20]”: the “gcPBM binding intensity (ln)” value is 6.86.

In the case of “ATATATTTGATAAGAGTGCACAAATACATACATACA [GTGCAC_site9704]”, the “gcPBM binding intensity (ln)” value worked out at 10.6.

For the sequence “AATATATTTTCCTGCAAACACACATATAAATGTGTA [CACACA_site532]”, the “gcPBM binding intensity (ln)” value was found to be 6.96.

Turning to “AATTATATTTAGTATATGCACACTTTATGTTTGTTA [CACACA_site2025]”, the “gcPBM binding intensity (ln)” value was 7.9.

With “TTAAAATGAAGAAGTGCACACATATATATATTTATA [CACACA_site8063]”, the “gcPBM binding intensity (ln)” value was determined as 10.4.

As to “ATACGATTGCAGTCAAAAAGGAAAATATAAAAAAAG [XGTACX_negctrl_site124]”, the “gcPBM binding intensity (ln)” value is 7.29.
